From PubChem BioAssay (NCI) come the findings set out here.

Compounds without any hit were thinned out: in the full panel of roughly 83,000, 20% have a hit.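 Interpretation: 100, growth as untreated; towards 0, rising growth inhibition; 0, no net growth; 0 to -100, cell death. Compounds scoring below 10 were considered active.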 Unmarked numbers belong to inactive results. Active and inactive are the calls of the source.

Among the test systems are SR leukemia; RPMI-8226 leukemia; OVCAR-8 ovarian; OVCAR-5 ovarian; OVCAR-4 ovarian; SK-OV-3 ovarian; IGROV1 ovarian; OVCAR-3 ovarian; HS 578T breast; NCI/ADR-RES ovarian; T-47D breast; MDA-MB-435 melanoma; SW-620 colon; MCF7 breast; HCT-116 colon; HCC-2998 colon; KM12 colon; BT-549 breast.
What all share (experiment): NCI-60 one-dose screen, 48 h (100 = growth as untreated, 0 = no growth, -100 = all killed)
Conditions in all cases: 10 µM unless noted

As to `O=C1c2ccccc2CCC12OC2c1cn(-c2ccccc2)nc1-c1ccc(Cl)cc1` (stereo not drawn), the growth in the experiment on SR leukemia was 70.4%; in the experiment with RPMI-8226 leukemia, 81.3%; in the experiment on OVCAR-8 ovarian, 94.5%; in the experiment on OVCAR-5 ovarian it was 111%; with OVCAR-4 ovarian it was 99.2%; with SK-OV-3 ovarian it was 111%. Moreover, the growth in the experiment on IGROV1 ovarian was 95.1%; in the experiment on OVCAR-3 ovarian, 115%; in the experiment with HS 578T breast, 93.3%; in the experiment on NCI/ADR-RES ovarian it was 102%; with T-47D breast, 93.1%; in the experiment with MDA-MB-435 melanoma, 100%. Further, the growth is 95.6% with SW-620 colon; 87.7% in the experiment with MCF7 breast; 47.4% in the experiment with HCT-116 colon; 108% in the experiment with HCC-2998 colon; 97.9% in the experiment on KM12 colon.
With `C=C(C)[C@@H]1CC[C@]2(C(=O)N[C@H](CO)Cc3ccccc3)CC[C@]3(C)[C@H](CC[C@@H]4[C@@]5(C)CCCNC(C)(C)[C@@H]5CC[C@]43C)[C@@H]12`, the growth with SR leukemia was -56.8% (active); with RPMI-8226 leukemia it was -49.3% (active); with OVCAR-8 ovarian, -76.3% (active); in the experiment on OVCAR-5 ovarian, -93.5% (active); in the experiment on OVCAR-4 ovarian, -80.9% (active); with SK-OV-3 ovarian, -96.2% (active). Besides, the growth in the experiment with IGROV1 ovarian was -78.8% (active); with OVCAR-3 ovarian, -95.9% (active); with HS 578T breast, -60.5% (active); in the experiment on NCI/ADR-RES ovarian, -67.6% (active); with T-47D breast, -58% (active); with BT-549 breast it was -88.1% (active). The growth in the experiment with SW-620 colon is -82.3% (active); with MCF7 breast, -69.7% (active); in the experiment with HCT-116 colon it was -94.8% (active); in the experiment with HCC-2998 colon, -84.7% (active); with KM12 colon, -80.7% (active).
`OCc1cnccc1NCCCOc1ccccc1`: the growth in the experiment on SR leukemia was 99.9%; in the experiment on RPMI-8226 leukemia, 100%; with OVCAR-8 ovarian it was 102%; in the experiment on OVCAR-5 ovarian it was 113%; in the experiment on OVCAR-4 ovarian it was 102%; in the experiment on SK-OV-3 ovarian, 114%. Also, the growth in the experiment on IGROV1 ovarian was 110%; in the experiment on OVCAR-3 ovarian it was 107%; with HS 578T breast it was 98.7%; in the experiment with NCI/ADR-RES ovarian, 102%; in the experiment with T-47D breast, 101%; in the experiment on MDA-MB-435 melanoma, 110%. Also, the growth in the experiment on SW-620 colon was 98.3%; in the experiment on MCF7 breast, 92.1%; with HCT-116 colon it was 100%; with HCC-2998 colon, 97.1%; in the experiment with KM12 colon, 106%.
As to `c1ccc(-c2c(-c3ccccc3)[n+](Cc3ccc4ccccc4c3)c(-c3cccc4ccccc34)n2Cc2ccc3ccccc3c2)cc1`, the growth with SR leukemia was -36.5% (active); in the experiment on RPMI-8226 leukemia, -38.7% (active); with OVCAR-8 ovarian it was -44.4% (active); in the experiment on OVCAR-5 ovarian, -47.8% (active); with OVCAR-4 ovarian, -81% (active); in the experiment on SK-OV-3 ovarian it was -50.3% (active). Further, the growth with IGROV1 ovarian was -71.4% (active); with OVCAR-3 ovarian it was -88% (active); in the experiment with HS 578T breast, -26.9% (active); with NCI/ADR-RES ovarian, -18.9% (active); in the experiment on T-47D breast it was -73.4% (active); in the experiment on MDA-MB-435 melanoma it was -58.6% (active). The growth in the experiment on SW-620 colon was -66.1% (active); in the experiment with MCF7 breast, -15% (active); in the experiment on HCT-116 colon, -74.4% (active); in the experiment with HCC-2998 colon, -74.5% (active); with KM12 colon, -77.7% (active).
Take `Oc1c(Cl)cc(Cl)c(Cl)c1CNCCNCc1c(O)c(Cl)cc(Cl)c1Cl`: the growth with SR leukemia was 1.15% (active); in the experiment on RPMI-8226 leukemia, 18%; in the experiment with OVCAR-8 ovarian, 11.3%; with OVCAR-5 ovarian it was 54%; in the experiment with OVCAR-4 ovarian, 22.6%; in the experiment with SK-OV-3 ovarian, 22%. For the same compound, the growth is 16.4% in the experiment on IGROV1 ovarian; 19.1% in the experiment with OVCAR-3 ovarian; 57.7% with HS 578T breast; 4.33% (active) in the experiment on NCI/ADR-RES ovarian; 20.2% in the experiment on T-47D breast; 37.1% in the experiment with MDA-MB-435 melanoma. Also, the growth is 31.5% with SW-620 colon; 15.6% in the experiment on MCF7 breast; 13.9% in the experiment on HCT-116 colon; 25.2% with HCC-2998 colon; 24% in the experiment with KM12 colon.
`O=C(/C=C/c1ccc[nH]1)c1ccc(-n2ccc(C(F)(F)F)n2)c(F)c1`: the growth in the experiment on SR leukemia is 80.3%; in the experiment on RPMI-8226 leukemia it was -6.08% (active); in the experiment on OVCAR-8 ovarian, 95.6%; in the experiment with OVCAR-5 ovarian, 90.9%; in the experiment on OVCAR-4 ovarian it was 99.2%; with SK-OV-3 ovarian, 121%. Also, the growth is 93.4% with IGROV1 ovarian; 99.8% in the experiment on OVCAR-3 ovarian; 98% in the experiment on HS 578T breast; 93.1% with NCI/ADR-RES ovarian; 70.9% in the experiment with T-47D breast; 99.3% in the experiment with MDA-MB-435 melanoma. Also, the growth in the experiment with SW-620 colon was 103%; in the experiment with MCF7 breast, 30.9%; with HCT-116 colon, 85.6%; in the experiment on HCC-2998 colon, 94.2%; with KM12 colon, 29.6%.
Regarding `O=C(NCCc1ccccc1)Nc1ccc2cc3ccc(NC(=O)NCCc4ccccc4)cc3nc2c1`, the growth with SR leukemia was -30.2% (active); in the experiment on RPMI-8226 leukemia, 49.1%; with OVCAR-8 ovarian it was 23.8%; in the experiment on OVCAR-5 ovarian, 50.6%; in the experiment on OVCAR-4 ovarian, 62.6%; with SK-OV-3 ovarian, 41.4%. Also, the growth in the experiment with IGROV1 ovarian was 48.2%; with OVCAR-3 ovarian it was 19.2%; with HS 578T breast it was -26.2% (active); in the experiment with NCI/ADR-RES ovarian, 105%; in the experiment with T-47D breast, 29.7%; with MDA-MB-435 melanoma, -13.7% (active). Moreover, the growth in the experiment with SW-620 colon is 1.33% (active); in the experiment with MCF7 breast, 0.969% (active); with HCT-116 colon it was -32.5% (active); with HCC-2998 colon it was -8.17% (active); in the experiment on KM12 colon, 47.7%.
As to `O=C(CCN1CCCC1)c1ccc([N+](=O)[O-])cc1`, the growth is 98% with SR leukemia; 92.7% with RPMI-8226 leukemia; 101% in the experiment with OVCAR-8 ovarian; 102% in the experiment on OVCAR-5 ovarian; 102% with OVCAR-4 ovarian; 101% in the experiment with SK-OV-3 ovarian. For the same compound, the growth with IGROV1 ovarian is 105%; in the experiment with OVCAR-3 ovarian, 104%; in the experiment on HS 578T breast, 112%; in the experiment with NCI/ADR-RES ovarian, 100%; in the experiment on T-47D breast, 88.6%; in the experiment with MDA-MB-435 melanoma it was 107%. For the same compound, the growth with SW-620 colon was 105%; in the experiment with MCF7 breast, 87.6%; in the experiment with HCT-116 colon, 105%; in the experiment with HCC-2998 colon, 94.8%; with KM12 colon it was 105%.
Consider `c1ccc2c(-c3c[nH]c4ccccc34)c3c(cc2c1)[nH]c1ccccc13`, for which the growth in the experiment on SR leukemia was 29.4%; with RPMI-8226 leukemia, 54.5%; in the experiment with OVCAR-8 ovarian, 90.7%; with OVCAR-5 ovarian, 96%; in the experiment with OVCAR-4 ovarian, 57.8%; with SK-OV-3 ovarian, 84.5%. Besides, the growth with IGROV1 ovarian was 69%; in the experiment on OVCAR-3 ovarian it was 59.3%; in the experiment on HS 578T breast it was 84.1%; in the experiment with NCI/ADR-RES ovarian, 56.6%; in the experiment on T-47D breast it was 33.8%; in the experiment on MDA-MB-435 melanoma, -3.69% (active). The growth is 42.6% in the experiment with SW-620 colon; 30.9% in the experiment with MCF7 breast; 46.9% in the experiment with HCT-116 colon; 82.8% in the experiment with HCC-2998 colon; 35.7% with KM12 colon.
